Experimental data as given in PubChem BioAssay (NCI).
The panel holds about 83,000 compounds, 20% with a hit somewhere; the sample as a whole holds those more often.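 The endpoint reported here, percent growth, reads 100 for growth as untreated, 0 for no net growth and -100 for all cells dead.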 Active and inactive are the calls of the source.

system: SR leukemia; test: NCI-60 one-dose screen, 48 h (100 = growth as untreated, 0 = no growth, -100 = all killed); details: 10 µM unless noted
Procedure: Growth inhibition of the SR human tumor cell line is measured as a screen for anti-cancer activity. Cells are grown in 96 well plates and exposed to the test compound for 48 hours. Compounds are tested at a single concentration, which is 10^-5 M for most compounds. The reported endpoint is percent growth (GI% or GIPRCNT), where numbers from 0 - 100% represent growth inhibition, and numbers from -100% - 0 represent cell death. For example, a value of 40 represents 60% growth inhibition. A value of 0 means no net growth occurred over the course of the experiment. A value of -40 indicates 40% of cells at the beginning of the experiment died by the end of the experiment. A value of -100 means all cells are dead at the end of the experiment.
NCI-60 Human Tumor Cell Lines Screen was performed using the standard one-dose NCI protocol, which is described in more detail at https://dtp.cancer.gov/discovery_development/nci-60/default.htm.
Compounds with GIPRCNT values below 10 were considered active. Activity score was based on GIPRCNT using the following formula: […]
Score is 0 for GIPRCNT values of 100 or above, 50 for GIPRCNT values of 0, and 100 for GIPRCNT values of -100.

**Q.** For `O=C(C1=Cc2cc3ccccc3n2Cc2cnnn21)c1ccc(F)cc1`, which growth is on record?
**A.** 87.6% (inactive)

**Q.** For `O=C(Nc1ncc(Cc2ccccc2)s1)c1sc2ccccc2c1Cl`, which growth is on record?
**A.** 16% (inactive)

**Q.** With `Cc1ccc(S(=O)(=O)OC[C@]23CCC(C)(C)C[C@H]2C2=CC[C@@H]4[C@@]5(C)CCCNC(C)(C)[C@@H]5CC[C@@]4(C)[C@]2(C)CC3)cc1` as the compound, how does the growth read?
**A.** -27.3% (active)

**Q.** With `NCCCNc1nc2ccccc2c2c(=O)c3cc(Cl)ccc3sc12` as the compound, how does the growth read?
**A.** -44.3% (active)

**Q.** Which growth does the source give for `COC(=O)[C@@]1(C)CC[C@]2(C)CC[C@]3(C)C4=CC=C5C(=CC(=O)C(O)=C5C)[C@]4(C)[C@@H](O)C[C@@]3(C)[C@@H]2C1` here?
**A.** -6.62% (active)

**Q.** How did the growth turn out when `Ic1ccc(Nc2nc3nonc3nc2Nc2ccc(I)cc2)cc1` was run?
**A.** -12.6% (active)

**Q.** With `COCCOC(C)C(/C=N/NC(N)=S)=N/NC(N)=S` (stereo not given) as the compound, how does the growth read?
**A.** 53.2% (inactive)

**Q.** How did the growth turn out when `CCn1cc(Cc2cc(C(=O)Nc3cc4cc(OC)c(OC)cc4c(C)n3)ccc2Cl)cn1` was run?
**A.** 10% (inactive)

**Q.** With `Cc1cc(C(=O)CCCC(=O)c2cc(C)c(O)c(C)c2)cc(C)c1O` as the compound, how does the growth read?
**A.** 81.9% (inactive)

**Q.** Which growth does the source give for `CCN(CC)C(=O)C1=C(C)NC(=O)NC1c1ccc2c(c1)OCO2` (stereo not given) here?
**A.** 105% (inactive)

**Q.** `Cc1ccc(O)c(NC(=O)c2cccc(Nc3ccnc(C(F)(F)F)c3)c2)c1` was tested. Which growth did it give?
**A.** 39.8% (inactive)

**Q.** With `O=S(O)c1cc(Cl)cc(Cl)c1OCc1ccccc1` as the compound, how does the growth read?
**A.** 92.6% (inactive)

**Q.** `CCCN(CCSSCCNc1nc(N(C)O)nc(N(C)O)n1)c1nc(N(C)O)nc(N(C)O)n1` was tested. Which growth did it give?
**A.** 129% (inactive)

**Q.** With `O=C(CSc1nnnn1-c1ccccc1)Nc1ccc(Oc2ccccc2)cc1` as the compound, how does the growth read?
**A.** 7.48% (active)

**Q.** Which growth does the source give for `N#Cc1c(-c2ccccc2)cc(-c2ccccc2)n(CCCCC(=O)NO)c1=O` here?
**A.** 7.41% (active)

**Q.** Which growth does the source give for `Cc1nn(-c2ccc([N+](=O)[O-])cc2)c2ncnc(N/N=C/c3ccccc3O)c12` here?
**A.** 4.55% (active)

**Q.** `CN(C)CCCn1c2c(c3cnccc3c1=O)C(=O)c1ccccc1-2` was tested. Which growth did it give?
**A.** -8.62% (active)

**Q.** For `O=C1OCC2=C1C(c1ccccc1)c1cc3c(cc1N2CCO)OCCO3` (stereo not given), which growth is on record?
**A.** 19.7% (inactive)

**Q.** For `COc1ccccc1S(=O)(=O)Nc1ccc2c3c(cc(CCC(=O)NCCCCNc4cccc5c4C(=O)N(C4CCC(=O)NC4=O)C5=O)cc13)C(=O)N2C` (stereo not given), which growth is on record?
**A.** 13.9% (inactive)

**Q.** How did the growth turn out when `Cc1nc2sc(C(=O)Nc3ccccn3)c(N)c2cc1C(C)O` (stereo not given) was run?
**A.** 15.2% (inactive)

**Q.** With `COC1C(O)CC(OC2CC(OC3CC(O[C@@H]4C(=O)c5c(cc6cc(OC7CC(OC8CC(O)C(O)C(C)O8)C(O)C(C)O7)c(C)c(O)c6c5O)CC4[C@H](OC)C(=O)C(C)=O)OC(C)C3O)OC(C)C2O)OC1C` (stereo not given in full) as the compound, how does the growth read?
**A.** -5.46% (active)

**Q.** Which growth does the source give for `COc1ccc(C=Nc2c(C(=O)Nc3cccc(Cl)c3C)sc3nc(C)c(C(=O)/C=C/c4ccc(OC)cc4)cc23)cc1` here?
**A.** 30.8% (inactive)

**Q.** For `COc1ccc(C2CC(c3ccccc3)=NN2C(=O)c2cc(OC)c(OC)c(OC)c2)cc1O` (stereo not given), which growth is on record?
**A.** 29.8% (inactive)

**Q.** How did the growth turn out when `CC(C)Cc1nc(Nc2ccccc2)[nH]c(=O)c1C#N` was run?
**A.** 34.2% (inactive)

**Q.** For `C=C(C)[C@@H]1CC[C@]2(CO)CC[C@]3(C)[C@H](CC[C@@H]4[C@@](C)(CCCN)[C@H](C(=C)C)CC[C@]43C)[C@@H]12`, which growth is on record?
**A.** -14% (active)

**Q.** With `N[C@@H]1CCC[C@H]1NCCCCN1C(=O)c2cccc3cc([N+](=O)[O-])cc(c23)C1=O` as the compound, how does the growth read?
**A.** 4.54% (active)

**Q.** How did the growth turn out when `CCN(CC)CCOc1ccc(C(=O)/C=C\c2ccc(Cl)cc2Cl)cc1` was run?
**A.** -15.4% (active)

**Q.** `COCCn1cc(-c2csc(-c3c[nH]c4ccccc34)n2)c2cccnc21` was tested. Which growth did it give?
**A.** 8.15% (active)

**Q.** With `Nc1cc(-c2ccc(Cl)cc2)nn1-c1nnc(/C=C/c2ccco2)c(=O)[nH]1` as the compound, how does the growth read?
**A.** 38.1% (inactive)

**Q.** For `COCCn1cc(-c2nc(-c3cc4cccnc4n3C)cs2)c2ccccc21`, which growth is on record?
**A.** 10.1% (inactive)

**Q.** With `Cc1ccc(OCCOCCOCCOc2ccc(C)n(O)c2=S)c(=S)n1O` as the compound, how does the growth read?
**A.** 25.6% (inactive)

**Q.** How did the growth turn out when `COc1ccc2c(c1)oc1c(C)c3c(c(C)c12)C(=O)N(CCOS(C)(=O)=O)C3=O` was run?
**A.** 65.8% (inactive)

**Q.** Which growth does the source give for `O=C(O)CC(C(=O)O)/C(=C\c1ccccc1)c1ccccc1` (stereo not given) here?
**A.** 105% (inactive)

**Q.** Which growth does the source give for `CCOc1ccc(/C=C/C(=O)c2cccc(OCCCOc3cccc(C(=O)/C=C/c4ccc(OCC)cc4)c3)c2)cc1` here?
**A.** 90.1% (inactive)

**Q.** Which growth does the source give for `CNC(=O)c1cc(Oc2ccc3c(c2)sc2nc(-c4cc(C(F)(F)F)cc(C(F)(F)F)c4)cn23)ccn1` here?
**A.** 34% (inactive)

**Q.** `CCNC(=O)N1CCc2c(Br)c3c(c(OC)c2C1Cc1ccc(OC)cc1)OCO3` (stereo not given) was tested. Which growth did it give?
**A.** 33.1% (inactive)

**Q.** `CC1=Nc2cnc(Nc3ccc(N4CCCCC4)cc3)nc2Nc2ccccc21` was tested. Which growth did it give?
**A.** 34% (inactive)

**Q.** For `COC1C(O)CC(OC2CC(OC3CC(O[C@@H]4C(=O)c5c(cc6cc(OC7CC(OC8CC(O)C(O)C(C)O8)C(O)C(C)O7)c(C)c(O)c6c5O)CC4[C@H](OC)C(=O)O)OC(C)C3O)OC(C)C2O)OC1C` (stereo not given in full), which growth is on record?
**A.** 18% (inactive)

**Q.** For `C=C1C(=O)O[C@H]2[C@H]1CC/C(CNC(=O)Cc1c[nH]c3ccccc13)=C\CC[C@@]1(C)O[C@@H]21`, which growth is on record?
**A.** -13.6% (active)

**Q.** How did the growth turn out when `O=C(Nc1ccccc1O)c1ccc(CNc2ccnc(C(F)(F)F)c2)cc1` was run?
**A.** 24.3% (inactive)
